First the molecules themselves.
B1: ENSMUSG00000032194.202|Kank2|53:57 (ssRNA)
RNA: GGGAGUUCUACAGUCCGACGAUCGCUUCGAUAUCCGCAUGCUAGACAGGCUGCACCUUUCUCUAACUGGGGUUCCUUUCUGGCCCCAGGAUCUCACACACGUUCGUGGGGGGAUUUUGUUGUUGUUUCUUUGUUUCUUUUCUUCAUAAAGAAGAAAAAGGAAACAACUUCUAGAUGUGCCUUGCGAUAGGGAGGACUUUGUCCUCUCAAGUCUCCCUGUCGUAUCCAGAUCACAGCUGAACCCACUGGGCCUUGGCGCCAAACCUCAGCAGGGCAGCAUUGAGACUCAUGGACUAAAGGAAAGCUCUUGCGGUCGCACUAGUGUGGAAUUCUCGGGUGUCAAGG
B2: ENSMUSG00000022095.275|Fam160b2|1:15;62:66;198:203 (ssRNA)
RNA: GGGAGUUCUACAGUCCGACGAUCGCUUCGAUAUCCGCAUGCUACACACACACACACACAGAGAGAGAGAGAGAGAGAGAGAGCUGUGAGUACACAUGGGUGCUGCACACGGACAGGAGCAGAUCUUGGUGGAGUGGGUCUACACUUGAGAUUUGUACUCGUUUGAGAGGCUGGGCAAUACUCAAUGCACUUUGGCAUUUGCAUGGUGUCUUCACAACAGCACAGCAAUAAACAUUGUGAUACACACGACAUGCUGACUCUCCCCAGUCUGCUUUUCUUUUCCCCAAGCUUUUCUGCCCCUGUACUCUUGCGGUCGCACUAGUGUGGAAUUCUCGGGUGUCAAGG
B3: ENSMUSG00000061578.1474|Ksr2 (ssRNA)
RNA: GGGAGUUCUACAGUCCGACGAUCGCUUCGAUAUCCGCAUGCUAAAUAAAUGGAUGGAUGGAUGGAUUGAUUUGUGAAUGAAUGGAUGAAUGGAUGGGUAGGUGGGUGGAUGCAUAGGCAAGUAGAUGAAUGAAUAUGUGGGUAGAAGGGUGAGUGGGUGGAUGAAUGGAUGGAUAGGUUGGUAGGUUAAUGUAUUCGUGGAUGGGUGAAUGGAUGGAUGGAUAGAUAGAUGGGAAGGUGGAUGGACAGAUGGAUGGAUGGAUAGAUAGAUGGACAGGUGGUUGGUGGAUAAAUGAGUGAAUGACUCUUGCGGUCGCACUAGUGUGGAAUUCUCGGGUGUCAAGG
B4: ENSMUSG00000061578.1471|Ksr2|12:16 (ssRNA)
RNA: GGGAGUUCUACAGUCCGACGAUCGCUUCGAUAUCCGCAUGCUAUGGAUGGAUAGCAUACUGAAUAAAUGGAUGGAUGGAUGGAUUGAUUUGUGAAUGAAUGGAUGAAUGGAUGGGUAGGUGGGUGGAUGCAUAGGCAAGUAGAUGAAUGAAUAUGUGGGUAGAAGGGUGAGUGGGUGGAUGAAUGGAUGGAUAGGUUGGUAGGUUAAUGUAUUCGUGGAUGGGUGAAUGGAUGGAUGGAUAGAUAGAUGGGAAGGUGGAUGGACAGAUGGAUGGAUGGAUAGAUAGAUGGACAGGUGGUUGGUCUCUUGCGGUCGCACUAGUGUGGAAUUCUCGGGUGUCAAGG
B5: ENSMUSG00000058297.476|Spock2 (ssRNA)
RNA: GGGAGUUCUACAGUCCGACGAUCGCUUCGAUAUCCGCAUGCUAGCUGUGUUGGAAAGAGUUCAACCAAAUUACGGCAGCACCACAUCUUGCCGAGCCCUGGAGCUGCCCUACUAAGAGCCUCCUUAGCCCUGGGUGCUGGGAAGGAUGGUGUACGUUGGGGAAGUUUGAGGUUGGAGAGAGUAAAUGUGCCUUGAGAGACCACUCAGAGGUCCCAGGAGGAACGGGGGCGGGGCUUAGCCUGGGAGUUCUGGCAGGAGGCAAAGUUGGUGAGAGUCCUGGGACAUCUUACCCCCAGUGUUCCACUCUUGCGGUCGCACUAGUGUGGAAUUCUCGGGUGUCAAGG
B6: ENSMUSG00000090935.506|Synj2bp|218:224 (ssRNA)
RNA: GGGAGUUCUACAGUCCGACGAUCGCUUCGAUAUCCGCAUGCUAAAGCUCCAUAGAAGGCAAGACGCAUUCCACAUCUUGUCUUGACCAGCAGCACUCUGGAGGCCCAGUGUCUGCUACCCUUCUUGUAUCUGAUGGCAUGGGUAACAGCUCUGCCAUGGGCCUGCUUACUUCUAGUAUUCACCUCAGGGCUUGGAAAUUGGUUUUGAAAGGCUUUUAGACAUAGAAAGUAAAACUAAUGGCAAGGAGGAUAAAACACUGUACACACAUGUAUUGUUGAUCUAAAUAAAAAAUAUCAUUGGUAGCUCUUGCGGUCGCACUAGUGUGGAAUUCUCGGGUGUCAAGG
B7: ENSMUSG00000032194.149|Kank2 (ssRNA)
RNA: GGGAGUUCUACAGUCCGACGAUCGCUUCGAUAUCCGCAUGCUAGCAGAGGAGACUACUUCUAGAAAUACUUUCAGACCUACAGACAAAAAAGAAAAAAGGCCAUUCCGGAGUGACUCCCAGCAUCACAGCCCAGAACCUCCUCCUCAAAGGAGAGUAAACAGAGACUGUGAUACUGACCAAGUACAGGCGCUCGCUAUGAAGCCCAUAUGUUCCUGAUUAAGAGCUGGCUGGCCUCAGAGCACUCCCAGAACUAGCUUAAAGUGACAGGCUUUGCUGAAAUCCAAAGGGACAAAAGAGUAGUUCUCUUGCGGUCGCACUAGUGUGGAAUUCUCGGGUGUCAAGG
B8: ENSMUSG00000022095.206|Fam160b2 (ssRNA)
RNA: GGGAGUUCUACAGUCCGACGAUCGCUUCGAUAUCCGCAUGCUAGACAUGAAAGAGGAGGAAACUCCAUGACCUCUACAUCCCCCGCAGUCCUCCCAGCGGGGGAGGACUUCUCUGCUGCUCCGAAGAACAUCAUGCACUCCUGUGUGUGUGUGUGAGUGUGUGUGUGUGUGUGUGUGUGUGUGUGUGUGUAUGUGUGUGUAUAUGUGUGUGUGUGUGUGUAUGUGUGUGUGUGUGUGUGAGUGAGUGUGUGUGUGUGUGUGUGUGUGUGAGUGUGUGUGUAUAUGUGUGUGUGUGUGUGAGAGCUCUUGCGGUCGCACUAGUGUGGAAUUCUCGGGUGUCAAGG
B9: ENSMUSG00000022095.203|Fam160b2 (ssRNA)
RNA: GGGAGUUCUACAGUCCGACGAUCGCUUCGAUAUCCGCAUGCUACACAGGUUGCCAGGAGGUGACAUGAAAGAGGAGGAAACUCCAUGACCUCUACAUCCCCCGCAGUCCUCCCAGCGGGGGAGGACUUCUCUGCUGCUCCGAAGAACAUCAUGCACUCCUGUGUGUGUGUGUGAGUGUGUGUGUGUGUGUGUGUGUGUGUGUGUGUGUAUGUGUGUGUAUAUGUGUGUGUGUGUGUGUAUGUGUGUGUGUGUGUGUGAGUGAGUGUGUGUGUGUGUGUGUGUGUGUGAGUGUGUGUGUAUAUGCUCUUGCGGUCGCACUAGUGUGGAAUUCUCGGGUGUCAAGG
B10: ENSMUSG00000022095.204|Fam160b2 (ssRNA)
RNA: GGGAGUUCUACAGUCCGACGAUCGCUUCGAUAUCCGCAUGCUAUUGCCAGGAGGUGACAUGAAAGAGGAGGAAACUCCAUGACCUCUACAUCCCCCGCAGUCCUCCCAGCGGGGGAGGACUUCUCUGCUGCUCCGAAGAACAUCAUGCACUCCUGUGUGUGUGUGUGAGUGUGUGUGUGUGUGUGUGUGUGUGUGUGUGUGUAUGUGUGUGUAUAUGUGUGUGUGUGUGUGUAUGUGUGUGUGUGUGUGUGAGUGAGUGUGUGUGUGUGUGUGUGUGUGUGAGUGUGUGUGUAUAUGUGUGUGCUCUUGCGGUCGCACUAGUGUGGAAUUCUCGGGUGUCAAGG
B11: ENSMUSG00000022095.205|Fam160b2 (ssRNA)
RNA: GGGAGUUCUACAGUCCGACGAUCGCUUCGAUAUCCGCAUGCUAGGAGGUGACAUGAAAGAGGAGGAAACUCCAUGACCUCUACAUCCCCCGCAGUCCUCCCAGCGGGGGAGGACUUCUCUGCUGCUCCGAAGAACAUCAUGCACUCCUGUGUGUGUGUGUGAGUGUGUGUGUGUGUGUGUGUGUGUGUGUGUGUGUAUGUGUGUGUAUAUGUGUGUGUGUGUGUGUAUGUGUGUGUGUGUGUGUGAGUGAGUGUGUGUGUGUGUGUGUGUGUGUGAGUGUGUGUGUAUAUGUGUGUGUGUGUGCUCUUGCGGUCGCACUAGUGUGGAAUUCUCGGGUGUCAAGG

Whole data set: some 9,900 sequences, median “r (bound/input frequency ratio)” near 0.7, cut for the highest 2% near 6.5. Many of the other results were omitted from the sample, so the highest values are more common in it than they were.

TDP-43, sequence (Q13148 whole entry): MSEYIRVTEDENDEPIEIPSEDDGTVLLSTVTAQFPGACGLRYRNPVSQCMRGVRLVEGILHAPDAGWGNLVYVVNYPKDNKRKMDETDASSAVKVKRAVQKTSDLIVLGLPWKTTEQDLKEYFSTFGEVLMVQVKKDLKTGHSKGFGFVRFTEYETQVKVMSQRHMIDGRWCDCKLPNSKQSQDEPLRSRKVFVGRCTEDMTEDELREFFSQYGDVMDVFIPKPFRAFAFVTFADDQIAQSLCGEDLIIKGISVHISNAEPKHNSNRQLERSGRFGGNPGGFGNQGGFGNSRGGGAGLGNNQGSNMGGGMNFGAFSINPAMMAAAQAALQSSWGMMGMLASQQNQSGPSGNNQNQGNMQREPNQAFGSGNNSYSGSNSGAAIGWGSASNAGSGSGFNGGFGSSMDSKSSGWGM

The target of this test is TDP-43 (Homo sapiens, UniProt Q13148 1-414). The test can be described thus: RNA Bind-n-Seq with designed 260-mer pool; 25 mM Tris-HCl, 150 mM KCl, 3 mM MgCl2, BSA (printed 500 mg/mL), 20 units/mL SUPERase IN; pH not stated; 500 nM RNA pool, 1 h, 4 C; TDP-43 5, 50, 500 nM; high values mean tight binding. To be noted: protein: recombinant; tags: SBP (GST cleaved off with PreScission; pGEX-GST-SBP). In a few lines:
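In 25 mM Tris-HCl, 150 mM KCl, 3 mM MgCl2, BSA and SUPERase IN, 500 nM of an in vitro-transcribed 260-nt 3′ UTR oligo pool was incubated for 1 h at 4 °C with SBP-tagged TDP-43 (5, 50 or 500 nM) captured on streptavidin beads. RNA remaining after washes was biotin-eluted, reverse transcribed, PCR-amplified and sequenced. Binding, R, is the bound-sample abundance of each oligo, normalized to mapped reads, divided by its abundance in input. Each duplicate used a separate, independent protein batch.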
Turning to B1, the binding signal was 0.269 R (bound/input frequency ratio).

Turning to B2, the binding signal is 2.5 R (bound/input frequency ratio).

With B3, the binding signal was 3.43 R (bound/input frequency ratio).

As to B4, the binding signal is 8.75 R (bound/input frequency ratio).

B5: the binding signal was 3.44 R (bound/input frequency ratio).

Take B6: the binding signal is 0.236 R (bound/input frequency ratio).

Take B7: the binding signal was 0.573 R (bound/input frequency ratio).

As to B8, the binding signal was 3.86 R (bound/input frequency ratio).

Consider B9, for which the binding signal was 8.18 R (bound/input frequency ratio).

For B10, the binding signal is 7.95 R (bound/input frequency ratio).

On to B11, for which the binding signal was 7.87 R (bound/input frequency ratio).

Source of the values: publication PMC12864922, “TDP-43 directly inhibits mRNA accumulation in neurites through modulation of mRNA stability”.
